We go through 40 molecules from PubChem BioAssay (Tox21).

SMILES strings stand for the structures. Records with an inconclusive call do not appear. Activity calls are given as the source filed them. Calls follow the shape of the dose curve; as a rule, active = well fitted activation curve with a large enough effect in the signal ratio in the repeat runs (not every such curve was filed as active); inconclusive = weak or mixed curves; inactive = flat fitted curve, though single readings scatter; the % refers to the signal ratio.
% is scaled to controls: 0 for no effect and ±100 for the full control effect.

This assay can be described thus: qHTS assay to identify small molecule agonists of the hypoxia (HIF-1) signaling pathway (AID 1224846). The settings on record: HRE-bla ME-180 cells, beta-lactamase ratio, 17 h; series mostly up to 76.8 µM; activation: at the top concentration. An excerpt: U.S. Tox21 Program National Center for Advancing Translational Sciences [NCATS] NIH Chemical Genomics Center [NCGC] U.S. Environmental Protection Agency [EPA] National Institutes of Environmental Health Sciences [NIEHS] National Toxicology Program [NTP] U.S. Food and Drug Administration [FDA] Tox21 Assay Overview: Hypoxia-inducible factor-1 (HIF-1) is the major hypoxia-regulated transcription factor that controls cellular responses to low oxygen concentration. HIF-1 is composed of two subunits: hypoxia responsive HIF-1-alpha and constitutively expressed HIF-1-beta, which is also known as aryl hydrocarbon receptor nuclear translocator. During hypoxic conditions, HIF-1-alpha heterodimerizes with HIF-1-beta and translocates into the nucleus where the HIF-1 complex binds to the hypoxia-response element (HRE) and activates expression of target genes such as VEGF (vascular endothelial growth factor). The HIF-1 pathway is essential to normal growth and development, and is involved in the pathophysiology of cancer, inflammation, and ischemia. Using a beta-lactamase reporter-gene under control of the hypoxia response element, a cell-based assay [CellSensor(TM) HRE-bla ME-180 from Life Technologies, Carlsbad, CA] was used to measure hypoxia-induced signaling. Tox21 10K library compounds were measured for their ability to induce the reporter gene activity.
Tox21 Assay Protocol Summary: HRE-bla ME-180 cells were dispensed at 2,000 cells per well in 6 uL of assay medium containing 0.5% dialyzed FBS into black wall/clear-bottom 1536-well plates using a Multidrop Combi (Thermo Scientific, Waltham, MA) dispenser. After the assay plates were incubated at 37C and 5% CO2 for 5 hrs, 23 nL of compounds dissolved in DMSO, positive controls or DMSO only was transferred to each well of the assay plate using a Pintool station (Kalypsys, San Diego, CA). The assay plates were incubated at 37C and 5% CO2 for 17 hrs. One uL of LiveBLAzerTM B/G FRET substrate (CCF4-AM) (Life Technologies) was added to each well using a Flying Reagent Dispenser (Aurora Discovery, San Diego, CA).
Background: In qHTS, concentration-response curves come from the screen itself.
For the molecule `C=CC(=O)NC(C)(C)CC(C)=O`, the “activation” value was -0.279% (inactive). Regarding `CCOP(=O)(SC(C)CC)N1CCSC1=O` (stereo not given), the “activation” value was -0.795% (inactive). For `CN1CC[C@]23c4c5ccc(O)c4O[C@H]2[C@@H](O)C=C[C@H]3[C@H]1C5`, the “activation” value was -0.224% (inactive). For `O=C(N/N=C/c1ccc([N+](=O)[O-])o1)c1cc([N+](=O)[O-])cc([N+](=O)[O-])c1O`, the “activation” value was 0.953% [at 35.5 µM] (inactive). Consider `c1ccc2c(c1)-c1cccc3cccc-2c13`, for which the outcome was inactive. Turning to `CCC(C)(C)O`, the “activation” value was -0.715% (inactive). Take `CCCCCCCCCCCCCCCl`: the “activation” value was -0.633% (inactive).

As for `CCC1CCC(=O)O1` (stereo not given), the “activation” value was 0.419% (inactive). As for `C[C@]12C=CC3=C4CCC(=O)C=C4CC[C@H]3[C@@H]1CC[C@@H]2O`, the “activation” value was -0.479% (inactive). For `N#CC(C#N)=C(C#N)C#N`, the “activation” value is -0.983% (inactive).

Consider `CN[C@@H](C)[C@H](O)c1ccccc1`, for which the “activation” value is 0.245% [at 35.5 µM] (inactive).

`C[N+](C)(C)CCOC(=O)C(O)(c1ccccc1)c1ccccc1`: the “activation” value was -1.29% [at 35.5 µM] (inactive). Consider `CCOP(=S)(OCC)SCSc1cc(Cl)ccc1Cl`, for which the “activation” value was 0.0679% (inactive).

As for `O=C(NC(=O)c1cc(F)c(F)cc1Cl)Nc1cc(F)ccc1N1CCC(C(=O)O)CC1`, the “activation” value is -1.49% [at 35.5 µM] (inactive). For `CCOc1cccc(C2(N3CCN(c4ccccc4)CC3)CCC(C)CC2)c1` (stereo not given), the “activation” value is 0.0662% (inactive).

With `COP(=O)(OC)OC(Br)C(Cl)(Cl)Br` (stereo not given), the “activation” value was 2.93% (inactive). Take `Nc1cc(Cl)cc(C(=O)O)c1Cl`: the outcome was inactive. Take `COc1cc(CC#N)cc(OC)c1OC`: the “activation” value is -1.46% [at 35.5 µM] (inactive).

For the molecule `C[N+](C)(C)CC1CO1` (stereo not given), the “activation” value was -0.776% (inactive). Still for that read-out and setting: the result for `CCCCCBr` reads -0.542% (inactive); that for `C[N+]1(CCF)[C@@H]2CC[C@H]1CC(OC(=O)C(O)(c1ccccc1)c1ccccc1)C2` (stereo not given in full), -0.612% [at 35.5 µM] (inactive); that for `COCc1cnc(C2=NC(C)(C(C)C)C(=O)N2)c(C(=O)O)c1` (stereo not given), -0.817% (inactive). `CCCCCCCCP(=O)(O)O`: the “activation” value is -1.56% (inactive). The same measure, in the same setting: the result for `CC(C)(c1ccccc1)c1cc(-n2nc3ccccc3n2)c(O)c(C(C)(C)c2ccccc2)c1` reads 1.51% [at 35.5 µM] (inactive); that for `NCCc1cc(O)c(O)cc1O`, -0.911% [at 35.5 µM] (inactive). For `COC1=CC(=O)O[C@@H](/C=C/c2ccc3c(c2)OCO3)C1`, the “activation” value was 0.45% (inactive). Regarding `O=[N+]([O-])c1cc(Cl)c(Cl)cc1Cl`, the “activation” value was 0.212% (inactive). Consider `O=C(N[C@H]1CN2CCC1CC2)c1ccc2c(c1)OCCO2`, for which the “activation” value is -0.474% (inactive).

As for `CCC(=O)O[C@@H]1C=C2CCC3C(CCC4(C)C3CC[C@@H]4OC(=O)CC)C2CC1` (stereo not given in full), the “activation” value is -1.49% [at 35.5 µM] (inactive). Regarding `CC(C)OC(=O)Cc1ccccc1`, the “activation” value is 1.34% (inactive). For the molecule `CCCN(CCOc1c(Cl)cc(Cl)cc1Cl)C(=O)n1ccnc1`, the outcome was inactive. Consider `CCCCOC(=O)CCC(=O)OCCCC`, for which the “activation” value is 0.0453% (inactive). Turning to `C=CCSSCC=C`, the “activation” value is -1.11% (inactive). In the case of `Cc1nnc(-c2ccccc2)c(=O)n1N`, the “activation” value was 0.0458% (inactive). Turning to `CCc1cnc(C2=NC(C)(C(C)C)C(=O)N2)c(C(=O)O)c1` (stereo not given), the outcome was inactive.

For the molecule `O=C=NC1CCCCC1`, the “activation” value was -1.51% (inactive). On to `CCCSP(=S)(OCC)Oc1ccc(SC)cc1` (stereo not given), for which the “activation” value is 0.742% (inactive). As to `C=C(Cl)Cl`, the “activation” value is -0.279% (inactive). As for `O=C(O)C(F)(F)C(F)(F)C(F)(F)C(F)(F)C(F)(F)F`, the “activation” value is -1.37% (inactive).

As to `CCOC(=O)NC(O)C(Cl)(Cl)Cl` (stereo not given), the “activation” value was -0.157% [at 35.5 µM] (inactive).
